Screens: PubChem, National Center for Advancing Translational Sciences (NCATS)
A selection: hits, their analogues and other compounds. The true share with any hit is near 8%.
KB-3-1 tox – KB-3-1 parental cell cytotoxicity; KB-3-1 viability, CellTiter-Glo ATP luminescence, 72 h; Potency, µM (series often up to 46.1 µM), most hits filed as cytotoxic; actives 1.4% (n = 400,000); note: % is set by controls: 0 for no effect and ±100 for the full control effect; nearly all actives have a fitted effect of over 60% in size
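Parental KB-3-1 adenocarcinoma cells in phenol-red-free DMEM with 10% FBS were pin-treated with compounds at several concentrations, incubated 72 h at 37 °C, and viability read by CellTiter-Glo luminescence; concentration-effect curves were fitted after normalization.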
MCF10A rerep – DNA re-replication induction in MCF 10a cells; MCF 10A DNA re-replication, Hoechst nuclear intensity, 48 h; actives 2.9% (n = 350,000); Potency, µM (series often up to 46.1 µM), for the others: at the top dose activity, positive = re-replication, most hits filed as activators; note: % of control where 0% means no effect; nearly all actives have a fitted effect of over 50% in size
SW480 rereplic – inducers of DNA re-replication in SW480 colon cancer cells | SW480 DNA re-replication, Hoechst DNA content imaging, 48 h | Potency, µM (series often up to 46.1 µM), for the others: at the highest dose re-replication activation, usual class: activators | actives 1.8% (n = 340,000); note: % of control where 0% means no effect; nearly all actives have a fitted effect of over 55% in size
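Image-based read-out: total Hoechst fluorescence of nuclei (405 nm excitation, 500-530 nm emission), with hits raising the fraction of high-intensity nuclei. SW480 colon cells incubated 48 hr with compounds at 37 C.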
KB-V1 MDR tox – kills drug-selected multidrug resistant KB-V1 cells; AID 1347076; Potency, µM (series often up to 46.1 µM), actives largely listed as cytotoxic; KB-V1 MDR cells viability, CellTiter-Glo, 72 h; actives 3.4% (n = 400,000); note: % is set by controls: 0 for no effect and ±100 for the full control effect; nearly all actives have a fitted effect of over 60% in size
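KB-V1, DMEM (no phenol red) + 10% FBS; cpd pin-transferred, titration series; 72 h, 37 degrees C; CellTiter-Glo, luminescence. Data normalized, curve-fit.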
HT1080-NT tox – kills 2HG-producing HT-1080-NT fibrosarcoma cells; HT-1080-NT fibrosarcoma viability, CellTiter-Glo ATP luminescence, 48 h; Potency, µM (titrated, usually from 46.1 µM), for inactives: top-dose activity, negative = less viability, most hits filed as cytotoxic; actives 1.6% (n = 360,000); AID 686970;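 note: NT is the 2HG producing partner of a matched IDH1 knockdown line; 0% = DMSO-treated cells and -100% = media-only wells without cells; nearly all actives have a fitted effect of over 55% in size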
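750 cells/well, RPMI + 5% FBS; 2 h settle, compound pin-transfer, 48 h at 37 degrees C. CellTiter-Glo 10 min RT, luminescence. Normalized to DMSO and media-only wells.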
HT1080 IDH1KD tx – toxicity to HT-1080 IDH1 knockdown cells (counter line). actives 2% (n = 360,000). AID 686971. Potency, µM (highest dose often 46.1 µM), for inactives: at the top dose activity, negative = toxicity, most hits filed as cytotoxic. HT-1080 IDH1 knockdown viability, ATP luminescence, 48 h;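 note: 0% = DMSO wells and -100% = cell-free medium wells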
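Viability of IDH1-knockdown HT-1080 fibrosarcoma cells was assessed by CellTiter-Glo after 48 h at 37 °C with titrated compound; concentration-effect curves were classified by fit quality and response size.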
* hit, by the source's call; i = inactive; ? = inconclusive; · = no result shown; [ ] = another dose, or the depositor's remark. Calls come from the whole dose curve; as a rule, active = well fitted curve in the direction sought with a large enough effect; inconclusive = small, poorly fitted or top-dose-only effect, or another doubt; inactive = no such curve, though single readings can be large; an effect the other way counts as inactive or inconclusive. Potency is the fitted concentration of half-maximal effect.

SMILES	KB-3-1 tox	MCF10A rerep	SW480 rereplic	KB-V1 MDR tox	HT1080-NT tox	HT1080 IDH1KD tx
Cc1ccc(C)c(S(=O)(=O)c2cn(C)c3cc(N4CCCCC4C)c(F)cc3c2=O)c1 (centres undefined)	i	·	·	i	·	·
Cc1ccc(NC(=O)C(c2ccccc2)N2CCN(CC(=O)NC3CC3)CC2)cc1Cl (centres undefined)	i	-1%	2%	i	2%	1%
Cc1cc(C)cc(-n2c(SCC(=O)Nc3nnc(C)s3)nc3c([nH]c4ccccc43)c2=O)c1	i	·	·	i	·	·
CC(C)C[C@H]1CNC(=S)N1C[C@H]1CCCN1C[C@H](Cc1ccc(O)cc1)N1C[C@H](Cc2ccc(O)cc2)N(CCc2ccccc2)C1=S	?	·	·	i	21µM*	21µM*
COc1ccc(NC(=O)/C(C#N)=C/C=C/c2ccco2)cc1	7.3µM*	15µM*	8.2µM*	13µM*	?	?
CCN(CC)C(=O)Oc1ccc2c(=O)c(-c3ccc(OC)cc3)coc2c1	?	13µM*	?	12µM*	-13%	4%
COc1ccc(Nc2nc(-c3cccs3)cs2)c(OC)c1	i	16%	-14%	i	-4%	-4%
Cc1cc(C(=O)C(=O)Nc2nncs2)c(C)n1-c1ccc(Cl)cc1	i	·	·	i	·	·
CCOC(=O)COc1cccc2c(=O)n(CC(=O)NCCc3ccc(OC)c(OC)c3)ccc12	·	12%	-9%	·	·	·
Cc1cc(C)cc(NC(=O)CCn2cnc3ccccc3c2=O)c1	i	·	·	i	·	·
C/C=C\C[C@H](C)[C@H](O)[C@H]1C(=O)N[C@@H](CC)C(=O)N(C)CC(=O)N(C)[C@@H](CC(C)C)C(=O)N[C@@H](C(C)C)C(=O)N(C)[C@@H](CC(C)C)C(=O)N[C@@H](C)C(=O)N[C@@H](C)C(=O)N(C)[C@@H](CC(C)C)C(=O)N(C)[C@@H](CC(C)C)C(=O)N(C)[C@@H](C(C)C)C(=O)N1C	·	16%	·	·	·	·
COc1ccc(-c2nc(NC(C)=O)sc2-c2ccccc2)cc1	i	23µM*	?	i	?	?
O=C(NN1C(=O)c2ccccc2NC1c1ccco1)c1ccc(Br)cc1 (centres undefined)	i	0%	-15%	i	6%	1%
COc1ccc(C(=O)NCCN(C)C)c2nc3ccccc3cc12	?	21%	?	8.2µM*	?	21µM*
Cc1ccc(-n2nnnc2SCn2nnc3ccccc3c2=O)cc1	i	-2%	-5%	i	-12%	-9%
CCCOc1ccc(C(=O)CCN2CCCCC2)cc1	?	?	?	?	?	-15%
O=C(NCc1ccco1)c1ccc(OC2CCN(Cc3ccccn3)CC2)cc1	i	·	·	i	4%	-2%
Cc1ccc2cc(C#N)c(SCc3nnc(-c4ccccc4[N+](=O)[O-])o3)nc2c1	9.2µM*	2%	14%	13µM*	19%	20%
COc1cc(OC)c2c(-c3cccc(/C=C/c4ccc(F)cc4)c3)cc(=O)oc2c1	i	0%	-29%[9.22 µM]	i	-1%	-9%
CCSc1nnc(NC(=O)NC(CC)(C(F)(F)F)C(F)(F)F)s1	?	?	21%	i	18µM*	?
Nc1ncn([C@@H]2O[C@H](CO)[C@@H](O)[C@H]2O)c(=O)n1	?	?	-22%	?	1.6µM*	1.8µM*
O=c1c2ccccc2nc2n1C(CSCc1ccc(Cl)cc1Cl)CS2 (centres undefined)	?	0%	-2%	5.8µM*	-2%	-1%[9.24 µM]
CCc1cccc2c(C(=O)C(NCCCOC)c3ccccc3)c[nH]c12 (centres undefined)	i	?	19%	i	16µM*	?
Cc1ccc(-c2csc(NC(=S)NC(=O)/C=C/c3ccco3)n2)cc1	5.8µM*	1.6µM*	29%	3.3µM*	7.1µM*	7.9µM*
